Source: PubChem BioAssay
aSyn 5UTR act = Activators working through SNCA 5'UTR binding (MLPCN) | alpha-synuclein 5'UTR reporter, activators screen | activity score, % (tested at 7.5 µM), hits read low | hit rate 7.1% among 300,000 | AID 1814; in the data active = activity score below about -60%
Each line names hits and unclear results; the compound was inactive in the other large screens. Not all results are given here.

CCN1CCN(c2ccc(NC(=O)c3ccc(Br)o3)cc2)CC1	aSyn 5UTR act -91.2
CC(=O)c1ccc(NC(=O)c2cc3nc4c(c(C(F)(F)F)n3n2)CCCC4)cc1	aSyn 5UTR act -75
O=C(Nc1ccc(S(=O)(=O)N2CCOCC2)cc1)c1ccc([N+](=O)[O-])o1	aSyn 5UTR act -119.6
Cn1c(/C=N/Nc2nc3ccccc3[nH]2)nc2ccccc21	aSyn 5UTR act -188
O=C(Nc1ccc(-c2nc3cccnc3s2)cc1)c1ccc(Cl)nc1	aSyn 5UTR act -151
Cc1ccnc(NC(=S)NC(=O)/C=C/c2ccccc2)c1	aSyn 5UTR act -67.9
CN1CCN(c2ccc(NC(=O)c3cc4ccccc4o3)cc2)CC1	aSyn 5UTR act -64.0
CC(=O)Nc1nc2ccccc2n1Cc1ccc(Cl)cc1	none
Cc1ccc(C(=O)Nc2ccccc2Cl)cc1	aSyn 5UTR act -128.7
Cc1c(C(=O)Nc2ccccc2[N+](=O)[O-])csc1-c1ccccc1	aSyn 5UTR act -142
Cc1ccc(-c2cnc(-c3ccncc3)o2)cc1	aSyn 5UTR act -156.8
C/C(Cn1nnc([N+](=O)[O-])n1)=N\NC(=O)c1ccccc1	aSyn 5UTR act -73
Cc1ccccc1NCC(=O)N/N=C/C(Br)=C/c1ccccc1	aSyn 5UTR act -66
COc1ccccc1NC(=O)c1cnc2n(c1=O)CCS2	aSyn 5UTR act -133.1
COc1ccc(-c2nsc3c(N4CCCCC4)ncnc23)cc1	none
CCn1nnnc1SCC(=O)Nc1nc2ccccc2s1	aSyn 5UTR act -86
COc1cccc(NC(=O)c2ccc3snnc3c2)c1	aSyn 5UTR act -105
O=C(OCn1ncc(Br)c(Br)c1=O)c1ccc(F)cc1	none
CSc1cccc(NC(=O)c2[nH]c(C)c(C(C)=O)c2C)c1	aSyn 5UTR act -139
O=C(Nc1cccc(Cl)c1)Nc1nccs1	aSyn 5UTR act -158.9
O=C(Nc1ccc(N2CCCCC2)cc1)c1cccnc1Cl	aSyn 5UTR act -128
CC1C(O)=C(c2nc3ccccc3[nH]2)C(=N)N1c1ccccc1 (stereo not given)	aSyn 5UTR act -131.1
COC(=O)c1cc(C(=O)N2CCN(c3cccc(C)c3C)CC2)cc([N+](=O)[O-])c1	none
Cn1c(N)c(-c2nc3cccnc3n2C)sc1=S	aSyn 5UTR act -95
CC(C)c1ccc(NC(=O)Nc2cnccn2)cc1	aSyn 5UTR act -212
COc1ccc2c(c1OC)C(=O)N(c1cccc(C(F)(F)F)c1)C2	aSyn 5UTR act -192.3
CC(NC(=O)Cn1ncc(Cl)c(Cl)c1=O)C12CC3CC(CC(C3)C1)C2 (stereo not given)	none
Cc1nc2ccc(NC(=O)Cc3ccccc3F)cc2s1	aSyn 5UTR act -175
O=c1cc(-c2ccc(Cl)cc2)[nH]c2ccccc12	aSyn 5UTR act -68.9
COc1ccc(-c2ccc(CO)o2)cc1N	aSyn 5UTR act -82
Cc1cc(N2CCCC2)c(F)cc1/C=C\[N+](=O)[O-]	aSyn 5UTR act -79.4
CCOc1ccc(-c2nc(CCl)cs2)cc1OC	aSyn 5UTR act -104
COc1cccc(-c2ccnc3[nH]n(-c4ccccc4)c(=O)c23)c1	aSyn 5UTR act -76
Cc1ccc(NC(=O)CSC2=C(C#N)C(c3ccco3)CC(=O)N2)cc1 (stereo not given)	aSyn 5UTR act -148
Cc1cc(/C=N/n2cnnc2)c(C)n1-c1ccc(OCc2ccc(Cl)cc2Cl)cc1	none
CC(=O)c1ccc(-n2c(CCC(=O)O)ccc2-c2cccs2)cc1	aSyn 5UTR act -99
COc1ccc(OC)c(CNc2ccc3c(c2)CCC3)c1	aSyn 5UTR act -117.6
CC1=NN(c2ccccc2)C(=O)/C1=C/c1c(O)n(-c2ccc(F)cc2)[nH]c1=O	aSyn 5UTR act -134
CN(C)CCN(C(=O)c1cc(Cl)sc1Cl)c1nc2ccc(F)cc2s1	aSyn 5UTR act -93.8
N=C1C(c2nc3ccccc3[nH]2)=C(O)CN1c1ccccc1	aSyn 5UTR act -292.9
N/C(=N\OC(=O)c1ccc(Cl)cc1[N+](=O)[O-])c1ccccn1	aSyn 5UTR act -165
CCSc1nnc(Nc2ccc(C)cc2)s1	aSyn 5UTR act -161
COc1ccc(NC(=O)Nc2nnc(C(C)C)s2)cc1	aSyn 5UTR act -135
COC(=O)c1ccc(N2CCCCC2)c(N)c1	aSyn 5UTR act -92
O=C(Nc1ccccc1F)c1cc2nc(C(F)F)cc(C(F)F)n2n1	aSyn 5UTR act -71.5
COc1ccc(-c2cc3ccccc3[nH]2)cc1	aSyn 5UTR act -159
Clc1ccc(C2=Nc3cc(Cl)ccc3OC2)cc1	aSyn 5UTR act -206
COc1ccc(NS(=O)(=O)c2cc(C)ccc2C)cc1	aSyn 5UTR act -67
O=C(NNC(=O)c1ccccc1O)c1ccco1	aSyn 5UTR act -82
COc1cc(OC)cc(-c2nc(-c3cccs3)no2)c1	aSyn 5UTR act -139
